# From PubChem BioAssay (EPA / NIEHS)
# Inconclusive results are not listed. Calls of active or inactive are those of the source. The calls were made as follows, unless noted: active = hit-call score of the fitted dose curve at least 0.9, where 1 is the maximum; inactive = score below 0.9.
# Experiments:
# [1] = target: Paired box protein Pax-6 (Homo sapiens) (UniProt P26367); test: ATG_Pax6_CIS: Attagene CIS-FACTORIAL HepG2 Assay for human Paired Box 6 (PAX6) (AID 2282956); details: HepG2 CIS-FACTORIAL PAX6 reporter transcription, RNA readout; actives raise or lower the signal
# Method in brief: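 Values derive from bidirectional curve fitting of reporter mRNA signal relative to DMSO. HepG2 cells bearing transfected cis-regulated MRTUs were exposed for 24 h; transcripts were read by RT-PCR and capillary electrophoresis.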
# [2] = ATG_PXRE_CIS: Attagene CIS-FACTORIAL HepG2 Assay for human Pregnane X Receptor Element (PXRE) (AID 2282957); details: HepG2 Attagene CIS-FACTORIAL PXRE reporter, mRNA; actives raise or lower the signal
# Method in brief: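 Bidirectional activity, baselined to DMSO, derived from reporter mRNA fluorescence (RT-PCR plus capillary electrophoresis) in HepG2 cells bearing cis-promoter reporter units, 24 h exposure.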
# [3] = ATG_PPRE_CIS: Attagene CIS-FACTORIAL HepG2 Assay for human Peroxisome Proliferator-activated Response Element (PPRE) (AID 2282958); details: HepG2 PPRE cis-element reporter, Attagene transcription factor profiling; actives raise or lower the signal
# Method in brief: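 HepG2 cells are transiently transfected with multiplexed cis-promoter reporter units to report endogenous PPAR activity. After 24 h dosing, reporter mRNA is read by RT-PCR and capillary electrophoresis. Fitting is bidirectional against DMSO.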
# [4] = ATG_RORE_CIS: Attagene CIS-FACTORIAL HepG2 Assay for human RAR-related Orphan Receptor Element (RORE) (AID 2282959); details: HepG2 Attagene cis-factorial RORE reporter, mRNA; actives raise or lower the signal
# Method in brief: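 HepG2 cells carrying transiently transfected cis-regulated reporter units; RORE-driven reporter mRNA quantified 24 h post-dosing by RT-PCR, 6-FAM primer extension, HpaI digestion and capillary electrophoresis. Bidirectional fit versus DMSO.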
# [5] = target: Transcription factor Sp1 (Homo sapiens) (UniProt P08047); test: ATG_Sp1_CIS: Attagene CIS-FACTORIAL HepG2 Assay for human Specificity Protein 1 (Sp1) (AID 2282961); details: HepG2 Sp1 cis-reporter transcription, actives raise or lower the signal
# Method in brief: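 HepG2 cells transiently transfected with multiplexed cis-regulated reporter constructs, chemical exposure 24 h. Reporter mRNA quantified by RT-PCR with capillary electrophoresis; bidirectional fit relative to DMSO.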
# [6] = ATG_SREBP_CIS: Attagene CIS-FACTORIAL HepG2 Assay for human Sterol Regulatory Element Binding (SREBP) (AID 2282962); details: HepG2 Attagene cis-factorial SREBP reporter, mRNA; actives raise or lower the signal
# Method in brief: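 Values derive from bidirectional curve fitting with DMSO as baseline. The underlying measurement is reporter mRNA from cis-element-regulated units in transiently transfected HepG2, quantified by RT-PCR and capillary electrophoresis after 24 h exposure.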
# [7] = target: Signal transducer and activator of transcription 3 (Homo sapiens) (UniProt P40763); test: ATG_STAT3_CIS: Attagene CIS-FACTORIAL HepG2 Assay for human Signal Transducer and Activator of Transcription 3 (STAT3) (AID 2282963); details: HepG2, Attagene cis-factorial STAT3 reporter transcription; actives raise or lower the signal
# Method in brief: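 Cis-factorial format: endogenous transcription factors in HepG2 drive transfected reporter units. After 24 h treatment, reporter RNA was reverse-transcribed, amplified, FAM-labelled and HpaI-digested before CE analysis; activity scored in both directions against DMSO.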
# [8] = ATG_TA_CIS: Attagene CIS-FACTORIAL HepG2 Assay for human TA Basal Promoter (AID 2282964); details: HepG2 Attagene CIS-factorial TA basal promoter reporter; actives raise or lower the signal
# Method in brief: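 Fluorescence from labelled RT-PCR reporter fragments, separated by capillary electrophoresis, gives the signal. Cells: HepG2 transiently carrying multiple reporter units, 24 h chemical dosing. Gain or loss relative to DMSO.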
# [9] = ATG_TCF_b_cat_CIS: Attagene CIS-FACTORIAL HepG2 Assay for human T-Cell-Factor with beta-catenin (TCF/b-cat) (AID 2282965); details: HepG2 TCF/beta-catenin cis-reporter transcription, actives raise or lower the signal
# Method in brief: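 Endogenous transcription factor activity is captured through cis-promoter reporter constructs transiently introduced into human HepG2 liver cells. Induced reporter mRNA is measured after 24 h and fitted bidirectionally relative to DMSO.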
# [10] = ATG_TAL_CIS: Attagene CIS-FACTORIAL HepG2 Assay for human TAL Basal Promoter (AID 2282966); details: HepG2 Attagene cis-factorial TAL promoter reporter; actives raise or lower the signal;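 also: background control endpoint measuring basal TAL promoter reporter mRNA not a specific factor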
# Method in brief: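 Human hepatoma HepG2 cells, transfected with promoter-regulated reporter units, were treated 24 h. Reporter transcript levels, measured through RT-PCR and capillary electrophoresis, were fitted for gain or loss relative to DMSO.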
# [11] = ATG_TGFb_CIS: Attagene CIS-FACTORIAL HepG2 Assay for human Transforming Growth Factor (TGF) (AID 2282967); details: HepG2 Attagene CIS TGFb reporter, mRNA transcription; actives raise or lower the signal
# Method in brief: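 Bidirectional fitting relative to DMSO gave the endpoint. Underlying data: reporter mRNA from HepG2 cells carrying transiently transfected cis-regulated reporter constructs, harvested 24 h after dosing and analyzed by RT-PCR and capillary electrophoresis.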
# [12] = ATG_VDRE_CIS: Attagene CIS-FACTORIAL HepG2 Assay for human Vitamin D Receptor Element (VDRE) (AID 2282968); details: HepG2 VDRE cis-reporter transcription, actives raise or lower the signal
# Method in brief: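 Measures endogenous factor activity through cis-element-driven reporter transcripts in transiently transfected HepG2. Cells are treated 24 h; reporter mRNA is quantified by RT-PCR and capillary electrophoresis; fitting is bidirectional.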
# [13] = target: Nuclear receptor subfamily 1 group I member 3 (Homo sapiens) (UniProt Q14994); test: ATG_CAR_TRANS: Attagene TRANS-FACTORIAL HepG2 Assay for human Constitutive Androstane Receptor (CAR) (AID 2282969; active = hit-call score of the fitted dose curve at least 0.9, where 1 is the maximum;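 also: activators raise reporter mRNA above DMSO so AC50 marks induction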); details: HepG2 Attagene TRANS-FACTORIAL CAR reporter
# Method in brief: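 Signal is reporter mRNA induction relative to DMSO, measured 24 h after dosing by RT-PCR with fluorescent primer extension and capillary electrophoresis. Human HepG2 liver cells carried transiently transfected chimeric NR-Gal4/GAL4-UAS reporter constructs.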
# [14] = target: X-box-binding protein 1 (Homo sapiens) (UniProt P17861); test: ATG_Xbp1_CIS: Attagene CIS-FACTORIAL HepG2 Assay for human X-box Binding Protein 1 (XBP1) (AID 2282972); details: HepG2 XBP1 cis-element reporter, Attagene multiplex; actives raise or lower the signal
# Method in brief: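 Human hepatoma HepG2, cis-element reporter system, 24 h treatment; mRNA quantified by RT-PCR/CE fluorescence; fit relative to DMSO.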
# [15] = ATG_M_19_TRANS: Attagene TRANS-FACTORIAL HepG2 Assay for M19 Transcription Factor (Internal Marker) (AID 2282974; active = hit-call score of the fitted dose curve at least 0.9, where 1 is the maximum); details: HepG2 Attagene TRANS-FACTORIAL M19 internal marker reporter
# Method in brief: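 HepG2 transiently transfected with GAL4-UAS multiplex reporter constructs, exposed 24 h; reporter RNA quantified by RT-PCR, 6-FAM labeling, HpaI digestion and capillary electrophoresis; internal background marker fitted upward versus DMSO.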
# [16] = ATG_GAL4_TRANS: Attagene TRANS-FACTORIAL HepG2 Assay for GAL4 (Internal Marker) (AID 2282976; active = hit-call score of the fitted dose curve at least 0.9, where 1 is the maximum); details: HepG2 Attagene TRANS GAL4 internal marker reporter
# Method in brief: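 Liver HepG2 line bearing multiplexed GAL4-UAS reporter constructs; 24 h chemical treatment. Transcripts were quantified as fluorescent fragments on capillary electrophoresis after RT-PCR and HpaI cut, with activity fitted upward from DMSO.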
# [17] = ATG_Sox_CIS: Attagene CIS-FACTORIAL HepG2 Assay for human SRY-box transcription factor (SOX) (AID 2282960); details: HepG2 Attagene cis-factorial SOX reporter, mRNA; actives raise or lower the signal
# Method in brief: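 HepG2 cells transiently transfected with multiple cis-regulated reporter units, then dosed for 24 h. Reporter mRNA quantified by RT-PCR, fluorescent labelling, HpaI digestion and capillary electrophoresis; bidirectional fit versus DMSO.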
# [18] = target: Steroid hormone receptor ERR1 (Homo sapiens) (UniProt P11474); test: ATG_ERRa_TRANS: Attagene TRANS-FACTORIAL HepG2 Assay for human Estrogen-Related Receptor alpha (ERRa) (AID 2282971; active = hit-call score of the fitted dose curve at least 0.9, where 1 is the maximum); details: HepG2 Attagene TRANS reporter, ERRa transactivation
# Method in brief: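 Signal gain relative to DMSO for an ERRa-Gal4 chimeric receptor, read as reporter mRNA by RT-PCR/capillary electrophoresis. Human HepG2 liver cells, transient multiplex reporter transfection, 24 h chemical exposure.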
# [19] = target: Estrogen-related receptor gamma (Homo sapiens) (UniProt P62508); test: ATG_ERRg_TRANS: Attagene TRANS-FACTORIAL HepG2 Assay for human Estrogen-Related Receptor gamma (ERRg) (AID 2282977; active = hit-call score of the fitted dose curve at least 0.9, where 1 is the maximum;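 also: hits increase reporter signal over DMSO so potencies reflect activators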); details: HepG2 Attagene TRANS reporter, ERRg transactivation
# Method in brief: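 Exogenous NR-Gal4 chimera activity was assessed in HepG2 cells bearing transfected GAL4-UAS reporters. After 24 h dosing, total RNA underwent RT-PCR, fluorescent primer extension and HpaI digestion before capillary electrophoresis, with gain of signal scored against DMSO.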
# Signal transducer and activator of transcription 3 (Homo sapiens), sequence (P40763 whole entry, looked up): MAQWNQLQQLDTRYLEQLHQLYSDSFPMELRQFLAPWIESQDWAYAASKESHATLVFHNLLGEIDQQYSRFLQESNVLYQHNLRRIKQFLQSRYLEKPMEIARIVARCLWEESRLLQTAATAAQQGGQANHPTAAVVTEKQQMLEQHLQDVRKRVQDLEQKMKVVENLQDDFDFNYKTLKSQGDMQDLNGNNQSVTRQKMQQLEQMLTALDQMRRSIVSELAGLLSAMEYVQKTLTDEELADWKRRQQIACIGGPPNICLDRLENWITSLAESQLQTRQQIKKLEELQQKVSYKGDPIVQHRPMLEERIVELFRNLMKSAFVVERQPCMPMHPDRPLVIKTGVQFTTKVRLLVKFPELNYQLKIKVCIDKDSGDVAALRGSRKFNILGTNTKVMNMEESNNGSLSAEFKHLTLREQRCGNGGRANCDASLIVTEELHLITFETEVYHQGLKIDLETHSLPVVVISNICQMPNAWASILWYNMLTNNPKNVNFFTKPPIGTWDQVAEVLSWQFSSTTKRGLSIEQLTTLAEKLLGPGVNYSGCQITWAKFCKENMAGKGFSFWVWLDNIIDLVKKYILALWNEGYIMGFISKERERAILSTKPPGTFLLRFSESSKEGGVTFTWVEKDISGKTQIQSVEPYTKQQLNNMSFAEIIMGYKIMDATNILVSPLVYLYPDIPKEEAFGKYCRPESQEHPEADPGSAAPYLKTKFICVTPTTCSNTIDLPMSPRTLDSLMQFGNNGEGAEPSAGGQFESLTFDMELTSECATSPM
# Transcription factor Sp1 (Homo sapiens), sequence (P08047 whole entry, looked up): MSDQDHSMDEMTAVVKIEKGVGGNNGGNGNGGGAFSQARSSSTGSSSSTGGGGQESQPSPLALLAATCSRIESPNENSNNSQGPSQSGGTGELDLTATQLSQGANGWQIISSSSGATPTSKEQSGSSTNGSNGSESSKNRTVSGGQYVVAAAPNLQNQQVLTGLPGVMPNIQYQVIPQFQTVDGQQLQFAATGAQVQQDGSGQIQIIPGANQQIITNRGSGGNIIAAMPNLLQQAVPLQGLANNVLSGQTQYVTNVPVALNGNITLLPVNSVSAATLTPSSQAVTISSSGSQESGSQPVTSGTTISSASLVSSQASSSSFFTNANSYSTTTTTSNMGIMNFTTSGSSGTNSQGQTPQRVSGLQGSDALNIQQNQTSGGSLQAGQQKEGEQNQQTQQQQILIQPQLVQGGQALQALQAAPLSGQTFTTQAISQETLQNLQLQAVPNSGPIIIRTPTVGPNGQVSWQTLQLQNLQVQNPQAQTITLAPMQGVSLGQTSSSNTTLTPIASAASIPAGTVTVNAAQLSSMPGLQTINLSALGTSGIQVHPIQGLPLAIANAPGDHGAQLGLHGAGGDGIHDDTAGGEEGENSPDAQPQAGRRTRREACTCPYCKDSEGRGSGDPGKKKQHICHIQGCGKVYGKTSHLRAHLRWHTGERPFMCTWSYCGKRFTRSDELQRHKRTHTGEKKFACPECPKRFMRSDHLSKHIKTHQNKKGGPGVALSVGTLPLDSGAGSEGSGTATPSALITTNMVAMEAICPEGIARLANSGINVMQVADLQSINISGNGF
# Paired box protein Pax-6 (Homo sapiens), sequence (P26367 whole entry, looked up): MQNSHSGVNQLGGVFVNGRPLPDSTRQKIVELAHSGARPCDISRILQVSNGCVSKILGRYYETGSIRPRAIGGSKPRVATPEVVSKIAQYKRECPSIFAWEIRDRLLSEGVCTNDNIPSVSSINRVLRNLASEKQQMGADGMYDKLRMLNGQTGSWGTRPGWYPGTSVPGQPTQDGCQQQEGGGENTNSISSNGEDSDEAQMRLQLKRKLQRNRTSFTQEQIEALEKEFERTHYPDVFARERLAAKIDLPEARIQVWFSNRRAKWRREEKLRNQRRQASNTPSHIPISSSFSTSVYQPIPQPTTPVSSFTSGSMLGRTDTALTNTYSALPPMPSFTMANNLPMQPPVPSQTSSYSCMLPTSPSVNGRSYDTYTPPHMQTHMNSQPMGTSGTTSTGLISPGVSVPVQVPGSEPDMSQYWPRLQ
# X-box-binding protein 1 (Homo sapiens), sequence (P17861 whole entry, looked up): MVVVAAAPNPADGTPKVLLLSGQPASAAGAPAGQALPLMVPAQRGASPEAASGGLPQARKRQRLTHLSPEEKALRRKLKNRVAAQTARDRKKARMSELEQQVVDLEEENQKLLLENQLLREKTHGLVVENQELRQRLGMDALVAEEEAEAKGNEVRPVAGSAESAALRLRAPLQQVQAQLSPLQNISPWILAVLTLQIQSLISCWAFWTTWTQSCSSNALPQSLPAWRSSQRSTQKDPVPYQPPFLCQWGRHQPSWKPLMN
# Estrogen-related receptor gamma (Homo sapiens), sequence (P62508 whole entry, looked up, the tested form may be a part): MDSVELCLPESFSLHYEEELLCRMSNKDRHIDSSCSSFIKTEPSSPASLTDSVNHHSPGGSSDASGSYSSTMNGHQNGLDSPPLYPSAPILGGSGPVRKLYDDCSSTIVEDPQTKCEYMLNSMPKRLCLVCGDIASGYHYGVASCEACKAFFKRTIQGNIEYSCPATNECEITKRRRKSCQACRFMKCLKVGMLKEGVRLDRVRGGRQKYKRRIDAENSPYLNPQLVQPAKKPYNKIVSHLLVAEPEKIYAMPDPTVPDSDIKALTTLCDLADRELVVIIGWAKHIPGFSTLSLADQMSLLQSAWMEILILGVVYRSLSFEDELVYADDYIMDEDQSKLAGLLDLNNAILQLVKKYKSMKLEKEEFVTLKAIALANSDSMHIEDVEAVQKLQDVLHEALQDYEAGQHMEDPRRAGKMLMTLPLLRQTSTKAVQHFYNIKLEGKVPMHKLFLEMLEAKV
# Nuclear receptor subfamily 1 group I member 3 (Homo sapiens), sequence (Q14994 whole entry, looked up, the tested form may be a part): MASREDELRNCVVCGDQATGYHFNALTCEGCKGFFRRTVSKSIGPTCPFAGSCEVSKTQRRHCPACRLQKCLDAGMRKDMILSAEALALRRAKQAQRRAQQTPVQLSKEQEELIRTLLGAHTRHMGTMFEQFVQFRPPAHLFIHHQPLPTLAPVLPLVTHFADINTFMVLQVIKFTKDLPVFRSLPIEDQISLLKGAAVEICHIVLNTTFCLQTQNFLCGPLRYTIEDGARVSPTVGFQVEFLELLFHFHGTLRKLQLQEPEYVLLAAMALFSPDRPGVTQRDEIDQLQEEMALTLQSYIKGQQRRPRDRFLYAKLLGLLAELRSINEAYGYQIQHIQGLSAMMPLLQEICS
# Steroid hormone receptor ERR1 (Homo sapiens), sequence (P11474 whole entry, looked up, the tested form may be a part): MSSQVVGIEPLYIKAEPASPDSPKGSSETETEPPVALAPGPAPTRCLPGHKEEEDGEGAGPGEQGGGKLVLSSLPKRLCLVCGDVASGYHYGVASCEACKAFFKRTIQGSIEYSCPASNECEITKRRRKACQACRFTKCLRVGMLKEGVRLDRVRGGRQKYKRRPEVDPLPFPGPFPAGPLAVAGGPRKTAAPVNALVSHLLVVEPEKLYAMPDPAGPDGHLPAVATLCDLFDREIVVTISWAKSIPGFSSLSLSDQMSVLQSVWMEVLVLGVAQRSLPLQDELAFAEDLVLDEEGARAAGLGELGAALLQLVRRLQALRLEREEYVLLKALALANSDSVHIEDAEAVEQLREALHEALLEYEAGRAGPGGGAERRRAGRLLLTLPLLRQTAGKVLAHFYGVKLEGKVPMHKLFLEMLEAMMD
compound,measurement,setting,value
CCCC[P+](CCCC)(CCCC)CCCC,outcome,[1],inactive
same,outcome,[2],inactive
same,outcome,[3],inactive
same,outcome,[4],inactive
same,outcome,[5],inactive
same,outcome,[6],inactive
same,outcome,[7],inactive
same,outcome,[8],inactive
same,outcome,[9],inactive
same,outcome,[10],inactive
same,outcome,[11],inactive
same,outcome,[12],inactive
same,outcome,[13],inactive
same,outcome,[14],inactive
same,outcome,[15],inactive
same,outcome,[16],inactive
C=C(C)C(=O)OCC(CC)(COC(=O)C(=C)C)COC(=O)C(=C)C,outcome,[1],inactive
same,AC50,[2],10.6 µM (active)
same,outcome,[3],inactive
same,outcome,[4],inactive
same,outcome,[17],inactive
same,outcome,[6],inactive
same,outcome,[7],inactive
same,outcome,[8],inactive
same,outcome,[10],inactive
same,outcome,[11],inactive
same,outcome,[14],inactive
same,outcome,[15],inactive
same,outcome,[16],inactive
CC(C)CCCCCCCCCCCCCCC(=O)O,outcome,[1],inactive
same,outcome,[2],inactive
same,outcome,[3],inactive
same,outcome,[4],inactive
same,outcome,[17],inactive
same,outcome,[5],inactive
same,outcome,[6],inactive
same,outcome,[7],inactive
same,outcome,[9],inactive
same,outcome,[10],inactive
same,AC50,[11],177 µM (active)
same,outcome,[14],inactive
O=C(O)CNc1ccccc1,outcome,[1],inactive
same,AC50,[2],19.2 µM (active)
same,outcome,[3],inactive
same,outcome,[4],inactive
same,outcome,[5],inactive
same,outcome,[6],inactive
same,outcome,[7],inactive
same,outcome,[8],inactive
same,outcome,[9],inactive
same,outcome,[10],inactive
same,outcome,[11],inactive
same,outcome,[12],inactive
same,outcome,[13],inactive
same,outcome,[18],inactive
same,outcome,[14],inactive
same,outcome,[19],inactive
CCCCCC(C)=O,outcome,[1],inactive
same,outcome,[2],inactive
same,outcome,[3],inactive
same,outcome,[4],inactive
same,outcome,[17],inactive
same,outcome,[5],inactive
same,outcome,[7],inactive
same,outcome,[8],inactive
same,outcome,[10],inactive
same,outcome,[11],inactive
same,outcome,[12],inactive
same,outcome,[14],inactive
same,outcome,[15],inactive
same,outcome,[16],inactive
same,outcome,[19],inactive
CCOC(=O)CCc1ccccc1,outcome,[1],inactive
same,outcome,[2],inactive
same,outcome,[3],inactive
same,outcome,[4],inactive
same,outcome,[17],inactive
same,outcome,[6],inactive
same,outcome,[7],inactive
same,outcome,[8],inactive
same,outcome,[9],inactive
same,outcome,[10],inactive
same,outcome,[11],inactive
same,outcome,[12],inactive
same,outcome,[14],inactive
same,outcome,[15],inactive
same,outcome,[16],inactive
